For 1 sequence, binding signal results are on record in article PMC7862700, “An all-to-all approach to the identification of sequence-specific readers for epigenetic DNA modifications on cytosine”.

Assay in all cases: DAPPL (digital affinity profiling via proximity ligation, sequencing); 10 mM Tris-HCl pH 7.5, 50 mM NaCl, 1 mM DTT, 4% glycerol, room temperature, 30 min; GST-TFs on glutathione beads, 16-mer random dsDNA library, 0.1% formaldehyde crosslink after washing; high values mean tight binding
One assay deals with T1, FEV (Homo sapiens, UniProt Q99581 1-238).
T1 sequence: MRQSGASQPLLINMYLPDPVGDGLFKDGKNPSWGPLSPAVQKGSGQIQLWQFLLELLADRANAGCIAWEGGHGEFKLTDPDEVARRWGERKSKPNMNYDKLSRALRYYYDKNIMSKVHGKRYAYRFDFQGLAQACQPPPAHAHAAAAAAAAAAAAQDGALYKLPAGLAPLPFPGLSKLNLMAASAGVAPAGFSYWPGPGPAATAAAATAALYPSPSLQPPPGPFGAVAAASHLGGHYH
As to conditions: protein: recombinant; tags: N-terminal GST; dsDNA, one strand shown. The gist of the method:
(§1)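 In yeast, human transcription factors were expressed with a GST fusion, then pulled down on glutathione beads and given DNA barcodes. Pooled with a tag-only sample, they were exposed to 200 nmole of a 16-mer random double-stranded DNA library (Tris/NaCl/DTT/glycerol buffer, room temperature, 30 min), washed, crosslinked with 0.1% formaldehyde, proximity-ligated using BsaI/T4 ligase for 1 h at 37 °C, PCR-amplified and read on an Illumina NextSeq500. Each hexamer's frequency of reads for a factor, divided by the matching frequency for the tag-only sample, gives the binding signal.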

The target of a further assay is ETV5 (Homo sapiens, UniProt P41161 1-510). As to conditions: protein: recombinant; tags: N-terminal GST; dsDNA, one strand shown. The gist of the method:
as §1

In the next assay the target is HSF1 (Homo sapiens, UniProt Q00613 1-529). The settings on record: protein: recombinant; tags: N-terminal GST; chain copies: 3; dsDNA, one strand shown. Summed up:
as §1

The target of the next assay is T2, SPIC (Homo sapiens, UniProt Q8N5J4 1-248).
T2 sequence: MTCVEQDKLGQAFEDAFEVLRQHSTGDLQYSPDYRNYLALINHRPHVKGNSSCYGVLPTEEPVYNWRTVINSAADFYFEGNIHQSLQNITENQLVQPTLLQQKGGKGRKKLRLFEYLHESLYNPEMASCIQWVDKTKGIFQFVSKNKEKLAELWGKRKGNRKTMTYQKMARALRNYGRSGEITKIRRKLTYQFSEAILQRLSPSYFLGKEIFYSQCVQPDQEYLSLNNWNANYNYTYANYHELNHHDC
The settings on record: protein: recombinant; tags: N-terminal GST; dsDNA, one strand shown. The gist of the method: as §1

The target of another assay is ELF4 (Homo sapiens, UniProt Q99607 1-663). As to conditions: protein: recombinant; tags: N-terminal GST; dsDNA, one strand shown. Summed up:
as §1

A further assay deals with T3, ELK4 (Homo sapiens, UniProt P28324-2 1-405).
T3 sequence: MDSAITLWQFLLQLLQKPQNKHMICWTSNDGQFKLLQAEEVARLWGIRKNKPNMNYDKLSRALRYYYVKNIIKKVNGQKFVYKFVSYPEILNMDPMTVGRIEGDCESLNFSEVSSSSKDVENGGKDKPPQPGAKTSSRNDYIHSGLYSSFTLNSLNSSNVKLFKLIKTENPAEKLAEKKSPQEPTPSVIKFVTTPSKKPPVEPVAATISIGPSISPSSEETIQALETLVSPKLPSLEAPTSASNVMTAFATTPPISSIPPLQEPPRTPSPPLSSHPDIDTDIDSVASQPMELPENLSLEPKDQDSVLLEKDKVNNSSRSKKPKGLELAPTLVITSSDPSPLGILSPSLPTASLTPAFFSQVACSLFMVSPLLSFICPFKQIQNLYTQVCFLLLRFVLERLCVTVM
The settings on record: protein: recombinant; tags: N-terminal GST; dsDNA, one strand shown. The gist of the method:
as §1

Another assay has as its target T4, ETV2 (Homo sapiens, UniProt O00321 1-342).
T4 sequence: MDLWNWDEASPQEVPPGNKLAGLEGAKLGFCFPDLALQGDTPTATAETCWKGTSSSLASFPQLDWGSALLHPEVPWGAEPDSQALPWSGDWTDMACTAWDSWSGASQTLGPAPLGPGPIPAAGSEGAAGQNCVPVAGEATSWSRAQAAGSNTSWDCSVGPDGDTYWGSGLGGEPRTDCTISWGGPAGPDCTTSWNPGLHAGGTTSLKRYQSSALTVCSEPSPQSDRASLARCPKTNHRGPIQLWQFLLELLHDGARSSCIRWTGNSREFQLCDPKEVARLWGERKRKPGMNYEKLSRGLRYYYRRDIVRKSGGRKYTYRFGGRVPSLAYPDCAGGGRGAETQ
As to conditions: protein: recombinant; tags: N-terminal GST; dsDNA, one strand shown. Summed up:
as §1

In the next assay the target is T5, ELF3 (Homo sapiens, UniProt P78545 1-371).
T5 sequence: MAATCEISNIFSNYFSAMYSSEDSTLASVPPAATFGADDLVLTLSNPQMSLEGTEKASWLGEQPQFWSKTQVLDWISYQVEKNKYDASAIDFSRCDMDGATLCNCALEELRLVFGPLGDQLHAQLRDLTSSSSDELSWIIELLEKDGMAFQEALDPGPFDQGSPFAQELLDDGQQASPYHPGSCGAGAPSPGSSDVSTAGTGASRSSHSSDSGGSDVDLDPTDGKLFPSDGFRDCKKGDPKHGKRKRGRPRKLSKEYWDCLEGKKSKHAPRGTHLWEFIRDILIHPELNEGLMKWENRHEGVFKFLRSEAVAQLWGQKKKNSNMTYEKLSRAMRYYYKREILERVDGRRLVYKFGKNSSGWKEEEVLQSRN
The settings on record: protein: recombinant; tags: N-terminal GST; dsDNA, one strand shown. Summed up: as §1

A further assay has as its target CRX (Homo sapiens, UniProt O43186 1-299). As to conditions: protein: recombinant; tags: N-terminal GST; dsDNA, one strand shown. The gist of the method: as §1
For a further assay, the target named is ETV1 (Homo sapiens, UniProt P50549 1-477). The settings on record: protein: recombinant; tags: N-terminal GST; dsDNA, one strand shown. Summed up:
as §1

A further assay has as its target T6, ERF (Homo sapiens, UniProt P50548 1-548).
T6 sequence: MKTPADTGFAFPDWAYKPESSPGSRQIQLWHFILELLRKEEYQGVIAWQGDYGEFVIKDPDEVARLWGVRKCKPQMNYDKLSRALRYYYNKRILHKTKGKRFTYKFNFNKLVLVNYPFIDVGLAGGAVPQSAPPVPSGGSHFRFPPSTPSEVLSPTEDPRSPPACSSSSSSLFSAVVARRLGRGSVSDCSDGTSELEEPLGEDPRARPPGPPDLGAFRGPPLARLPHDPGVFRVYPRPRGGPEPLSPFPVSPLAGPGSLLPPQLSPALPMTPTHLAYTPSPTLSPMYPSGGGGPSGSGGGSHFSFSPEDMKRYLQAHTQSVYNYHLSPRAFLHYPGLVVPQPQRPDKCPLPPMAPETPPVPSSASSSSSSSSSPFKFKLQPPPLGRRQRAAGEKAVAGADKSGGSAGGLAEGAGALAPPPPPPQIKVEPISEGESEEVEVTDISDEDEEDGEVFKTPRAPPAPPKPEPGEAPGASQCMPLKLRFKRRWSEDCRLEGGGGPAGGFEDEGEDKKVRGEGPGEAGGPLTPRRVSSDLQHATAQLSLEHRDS
The settings on record: protein: recombinant; tags: N-terminal GST; dsDNA, one strand shown. Summed up: as §1

A further assay has as its target T7, ETV3L (Homo sapiens, UniProt Q6ZN32 1-361).
T7 sequence: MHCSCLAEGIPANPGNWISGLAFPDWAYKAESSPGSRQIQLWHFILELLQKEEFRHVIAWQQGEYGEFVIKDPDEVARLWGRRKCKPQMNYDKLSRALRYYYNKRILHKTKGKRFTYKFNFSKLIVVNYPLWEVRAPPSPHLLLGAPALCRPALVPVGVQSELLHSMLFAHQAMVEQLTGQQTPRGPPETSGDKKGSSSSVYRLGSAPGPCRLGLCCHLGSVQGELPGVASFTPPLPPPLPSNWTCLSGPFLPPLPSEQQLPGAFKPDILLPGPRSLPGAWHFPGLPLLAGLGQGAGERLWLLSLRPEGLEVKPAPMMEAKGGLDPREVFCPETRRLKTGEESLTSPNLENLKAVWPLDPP
As to conditions: protein: recombinant; tags: N-terminal GST; dsDNA, one strand shown. Summed up:
as §1

Another assay addresses T8, ETS2 (Homo sapiens, UniProt P15036 1-469).
T8 sequence: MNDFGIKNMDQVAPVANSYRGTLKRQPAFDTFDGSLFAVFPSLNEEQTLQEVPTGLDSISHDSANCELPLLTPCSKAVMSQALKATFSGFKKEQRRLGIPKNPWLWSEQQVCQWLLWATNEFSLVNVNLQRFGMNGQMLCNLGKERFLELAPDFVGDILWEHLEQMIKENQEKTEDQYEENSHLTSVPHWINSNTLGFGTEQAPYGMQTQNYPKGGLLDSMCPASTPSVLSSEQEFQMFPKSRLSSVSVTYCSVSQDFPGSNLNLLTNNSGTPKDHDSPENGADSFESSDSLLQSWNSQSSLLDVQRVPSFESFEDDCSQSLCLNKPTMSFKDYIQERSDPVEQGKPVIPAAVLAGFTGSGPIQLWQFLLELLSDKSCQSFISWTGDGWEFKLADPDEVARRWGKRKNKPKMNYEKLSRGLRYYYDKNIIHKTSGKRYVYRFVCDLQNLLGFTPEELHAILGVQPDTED
As to conditions: protein: recombinant; tags: N-terminal GST; dsDNA, one strand shown. Summed up: as §1

The target in another assay is T9, SPDEF (Homo sapiens, UniProt O95238 1-335).
T9 sequence: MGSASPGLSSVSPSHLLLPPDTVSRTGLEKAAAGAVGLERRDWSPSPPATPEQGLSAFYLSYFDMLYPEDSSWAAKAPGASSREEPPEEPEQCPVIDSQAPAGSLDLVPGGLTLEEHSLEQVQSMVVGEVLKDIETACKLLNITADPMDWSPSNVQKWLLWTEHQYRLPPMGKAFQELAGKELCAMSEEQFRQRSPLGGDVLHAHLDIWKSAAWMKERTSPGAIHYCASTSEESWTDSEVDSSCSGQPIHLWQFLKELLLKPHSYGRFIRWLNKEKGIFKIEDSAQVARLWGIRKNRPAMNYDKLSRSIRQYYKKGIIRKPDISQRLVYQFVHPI
As to conditions: protein: recombinant; tags: N-terminal GST; dsDNA, one strand shown. The gist of the method:
as §1

A further assay has as its target T10, ETV7 (Homo sapiens, UniProt Q9Y603 1-341).
T10 sequence: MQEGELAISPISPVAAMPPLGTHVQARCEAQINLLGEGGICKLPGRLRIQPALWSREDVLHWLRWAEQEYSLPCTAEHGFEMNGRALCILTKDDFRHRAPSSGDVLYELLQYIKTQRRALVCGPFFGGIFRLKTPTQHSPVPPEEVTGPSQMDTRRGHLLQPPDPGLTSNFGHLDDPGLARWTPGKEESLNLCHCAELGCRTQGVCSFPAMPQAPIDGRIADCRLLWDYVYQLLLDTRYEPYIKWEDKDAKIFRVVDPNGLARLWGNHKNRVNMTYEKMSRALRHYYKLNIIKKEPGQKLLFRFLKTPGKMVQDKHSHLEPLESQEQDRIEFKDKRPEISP
As to conditions: protein: recombinant; tags: N-terminal GST; dsDNA, one strand shown. Summed up: as §1

In the next assay the target is T11, ELF5 (Homo sapiens, UniProt Q9UKW6-2 1-255).
T11 sequence: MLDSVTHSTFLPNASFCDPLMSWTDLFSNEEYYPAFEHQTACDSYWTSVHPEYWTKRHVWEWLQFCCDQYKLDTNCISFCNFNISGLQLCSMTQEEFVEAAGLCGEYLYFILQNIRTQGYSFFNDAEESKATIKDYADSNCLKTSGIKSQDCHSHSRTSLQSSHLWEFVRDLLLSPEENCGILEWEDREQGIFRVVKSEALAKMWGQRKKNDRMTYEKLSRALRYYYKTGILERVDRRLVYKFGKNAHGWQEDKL
The settings on record: protein: recombinant; tags: N-terminal GST; dsDNA, one strand shown. The gist of the method:
as §1

The next assay deals with T12, ETV3 (Homo sapiens, UniProt P41162-2 1-143).
T12 sequence: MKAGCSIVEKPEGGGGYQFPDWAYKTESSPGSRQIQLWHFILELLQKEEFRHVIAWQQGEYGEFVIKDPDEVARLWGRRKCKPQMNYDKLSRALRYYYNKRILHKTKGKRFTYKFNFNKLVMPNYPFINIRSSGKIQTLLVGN
The settings on record: protein: recombinant; tags: N-terminal GST; dsDNA, one strand shown. Summed up:
as §1

Another assay addresses ETV6 (Homo sapiens, UniProt P41212 1-452). As to conditions: protein: recombinant; tags: N-terminal GST; dsDNA, one strand shown. Summed up: as §1

Sequence of ELF4 (Q99607 whole entry): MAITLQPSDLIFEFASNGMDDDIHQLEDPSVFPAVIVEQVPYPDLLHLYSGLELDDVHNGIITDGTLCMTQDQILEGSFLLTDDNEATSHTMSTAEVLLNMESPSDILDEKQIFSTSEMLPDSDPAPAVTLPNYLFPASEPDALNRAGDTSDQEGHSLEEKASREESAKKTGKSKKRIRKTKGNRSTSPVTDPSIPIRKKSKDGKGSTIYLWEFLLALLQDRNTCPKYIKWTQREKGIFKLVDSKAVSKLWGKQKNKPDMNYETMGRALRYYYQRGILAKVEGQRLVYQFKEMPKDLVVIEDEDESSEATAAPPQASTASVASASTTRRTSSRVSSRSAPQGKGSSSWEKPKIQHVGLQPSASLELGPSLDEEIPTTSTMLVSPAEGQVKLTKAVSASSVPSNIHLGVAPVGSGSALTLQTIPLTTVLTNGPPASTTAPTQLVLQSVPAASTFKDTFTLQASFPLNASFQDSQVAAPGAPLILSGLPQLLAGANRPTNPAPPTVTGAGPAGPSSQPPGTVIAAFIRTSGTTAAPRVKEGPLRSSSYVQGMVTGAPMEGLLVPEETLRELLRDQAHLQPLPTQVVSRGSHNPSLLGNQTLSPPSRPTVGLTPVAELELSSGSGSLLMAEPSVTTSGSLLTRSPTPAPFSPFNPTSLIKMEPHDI
Sequence of ETV6 (P41212 whole entry): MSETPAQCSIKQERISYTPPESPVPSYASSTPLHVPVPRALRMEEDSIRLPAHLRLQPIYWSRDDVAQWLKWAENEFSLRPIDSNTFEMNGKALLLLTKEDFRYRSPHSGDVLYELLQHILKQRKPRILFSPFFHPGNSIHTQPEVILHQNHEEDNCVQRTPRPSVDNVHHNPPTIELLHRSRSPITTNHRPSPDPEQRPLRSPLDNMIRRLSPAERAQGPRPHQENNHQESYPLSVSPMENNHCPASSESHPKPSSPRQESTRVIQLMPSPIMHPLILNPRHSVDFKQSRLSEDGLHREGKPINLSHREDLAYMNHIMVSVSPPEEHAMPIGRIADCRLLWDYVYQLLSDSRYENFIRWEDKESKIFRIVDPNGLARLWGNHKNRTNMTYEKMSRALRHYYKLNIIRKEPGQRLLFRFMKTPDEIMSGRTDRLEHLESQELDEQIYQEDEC
Sequence of ETV5 (P41161 whole entry): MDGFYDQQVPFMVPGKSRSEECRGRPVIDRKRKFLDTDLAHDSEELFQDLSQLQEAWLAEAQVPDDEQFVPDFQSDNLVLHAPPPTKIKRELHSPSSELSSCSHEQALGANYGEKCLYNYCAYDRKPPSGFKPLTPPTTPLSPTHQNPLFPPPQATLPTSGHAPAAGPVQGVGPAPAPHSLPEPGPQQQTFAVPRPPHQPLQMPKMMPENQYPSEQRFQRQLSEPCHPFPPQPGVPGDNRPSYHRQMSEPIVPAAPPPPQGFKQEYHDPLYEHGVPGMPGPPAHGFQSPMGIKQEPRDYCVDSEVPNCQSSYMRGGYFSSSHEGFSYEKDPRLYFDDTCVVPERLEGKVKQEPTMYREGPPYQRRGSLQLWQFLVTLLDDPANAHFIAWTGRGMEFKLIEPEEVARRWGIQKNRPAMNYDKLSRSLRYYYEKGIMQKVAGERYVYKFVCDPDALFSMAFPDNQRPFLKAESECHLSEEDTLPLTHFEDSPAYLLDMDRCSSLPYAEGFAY
Sequence of ETV1 (P50549 whole entry): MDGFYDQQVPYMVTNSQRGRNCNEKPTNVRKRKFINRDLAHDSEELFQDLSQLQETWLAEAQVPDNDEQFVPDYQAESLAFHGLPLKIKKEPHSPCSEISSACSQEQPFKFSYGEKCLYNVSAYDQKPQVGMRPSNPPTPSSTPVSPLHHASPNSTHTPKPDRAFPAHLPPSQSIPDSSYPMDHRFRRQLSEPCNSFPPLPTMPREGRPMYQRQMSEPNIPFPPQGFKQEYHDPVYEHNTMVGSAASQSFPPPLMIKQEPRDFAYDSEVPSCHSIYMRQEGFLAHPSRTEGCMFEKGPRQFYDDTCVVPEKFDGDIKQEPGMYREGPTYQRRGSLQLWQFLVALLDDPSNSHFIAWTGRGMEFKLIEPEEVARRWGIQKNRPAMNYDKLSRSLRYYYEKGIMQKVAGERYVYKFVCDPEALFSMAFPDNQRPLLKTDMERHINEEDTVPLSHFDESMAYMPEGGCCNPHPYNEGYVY
Sequence of CRX (O43186 whole entry): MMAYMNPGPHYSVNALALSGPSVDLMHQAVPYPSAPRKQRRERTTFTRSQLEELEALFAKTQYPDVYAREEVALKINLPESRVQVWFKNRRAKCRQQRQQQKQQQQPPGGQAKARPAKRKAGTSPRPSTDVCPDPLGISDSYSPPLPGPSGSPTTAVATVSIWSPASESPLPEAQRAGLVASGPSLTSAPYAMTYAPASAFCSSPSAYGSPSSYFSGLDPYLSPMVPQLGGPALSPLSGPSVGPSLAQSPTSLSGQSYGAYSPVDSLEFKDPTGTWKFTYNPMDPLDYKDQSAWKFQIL
Sequence of HSF1 (Q00613 whole entry): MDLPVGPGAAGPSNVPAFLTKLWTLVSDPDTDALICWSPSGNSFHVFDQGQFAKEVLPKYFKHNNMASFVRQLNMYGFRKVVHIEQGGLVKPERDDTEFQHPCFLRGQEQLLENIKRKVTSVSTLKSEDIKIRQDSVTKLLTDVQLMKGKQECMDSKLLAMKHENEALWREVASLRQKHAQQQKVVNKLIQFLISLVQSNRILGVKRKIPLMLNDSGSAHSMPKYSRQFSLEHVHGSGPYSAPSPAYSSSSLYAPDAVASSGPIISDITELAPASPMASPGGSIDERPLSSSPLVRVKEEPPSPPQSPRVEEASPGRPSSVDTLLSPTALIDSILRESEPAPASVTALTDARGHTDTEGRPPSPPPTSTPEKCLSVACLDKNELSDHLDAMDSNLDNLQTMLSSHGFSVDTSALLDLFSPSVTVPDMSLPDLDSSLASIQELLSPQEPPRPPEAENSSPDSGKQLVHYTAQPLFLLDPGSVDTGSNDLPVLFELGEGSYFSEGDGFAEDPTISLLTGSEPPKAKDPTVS

As for CTTAGT, the binding signal in the assay with FEV is 1.13 fold enrichment (6-mer frequency, TF over GST control); in the assay with ETV5 it was 1.3 fold enrichment (6-mer frequency, TF over GST control); with HSF1, 1.49 fold enrichment (6-mer frequency, TF over GST control); with SPIC, 1.09 fold enrichment (6-mer frequency, TF over GST control); in the assay with ELF4, 1.26 fold enrichment (6-mer frequency, TF over GST control); in the assay with ELK4, 1.12 fold enrichment (6-mer frequency, TF over GST control). In addition, the binding signal was 1.06 fold enrichment (6-mer frequency, TF over GST control) with ETV2; 1.18 fold enrichment (6-mer frequency, TF over GST control) with ELF3; 1.98 fold enrichment (6-mer frequency, TF over GST control) with CRX; 1.17 fold enrichment (6-mer frequency, TF over GST control) with ETV1; 1.29 fold enrichment (6-mer frequency, TF over GST control) with ERF; 1.18 fold enrichment (6-mer frequency, TF over GST control) with ETV3L. In addition, the binding signal with ETS2 was 1.15 fold enrichment (6-mer frequency, TF over GST control); in the assay with SPDEF, 1.2 fold enrichment (6-mer frequency, TF over GST control); with ETV7, 1.07 fold enrichment (6-mer frequency, TF over GST control); with ELF5 it was 1.13 fold enrichment (6-mer frequency, TF over GST control); with ETV3, 1.31 fold enrichment (6-mer frequency, TF over GST control); with ETV6, 1.24 fold enrichment (6-mer frequency, TF over GST control).
